Activity calls are given as the source filed them. The calls were made as follows: active = hit-call score of the fitted dose curve at least 0.9, where 1 is the maximum; inactive = score below 0.9.
Columns and labels:
[1] = ATG_CRE_CIS: Attagene CIS-FACTORIAL HepG2 Assay for human cAMP Responsive Element (CRE) binding protein 3 (AID 2282926); settings: HepG2 CRE cis-reporter, Attagene multiplexed mRNA; actives raise or lower the signal
How it was run: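 Assay format: transient reporter transfection of HepG2, 24 h treatment, total RNA isolation with DNase I step. Reporter abundance read by fluorescence after PCR and capillary separation; DMSO-normalised gain or loss fitting.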

[2] = molecular target: CCAAT/enhancer-binding protein beta (Homo sapiens) (UniProt P17676); assay: ATG_C_EBP_CIS: Attagene CIS-FACTORIAL HepG2 Assay for human CCAAT/Enhancer Binding Protein (C/EBP) beta (AID 2282927); settings: HepG2 Attagene cis-factorial transcription factor reporter; actives raise or lower the signal
CCAAT/enhancer-binding protein beta (Homo sapiens), sequence (P17676 whole entry, looked up): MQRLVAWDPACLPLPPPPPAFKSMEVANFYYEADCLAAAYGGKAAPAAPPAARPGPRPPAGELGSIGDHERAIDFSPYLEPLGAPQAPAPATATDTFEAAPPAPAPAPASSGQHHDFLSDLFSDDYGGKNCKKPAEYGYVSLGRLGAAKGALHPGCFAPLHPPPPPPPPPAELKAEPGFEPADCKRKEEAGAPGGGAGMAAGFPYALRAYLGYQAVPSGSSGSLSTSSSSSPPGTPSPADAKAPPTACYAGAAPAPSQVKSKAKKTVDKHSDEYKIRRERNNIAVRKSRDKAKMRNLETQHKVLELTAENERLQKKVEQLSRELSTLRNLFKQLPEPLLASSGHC
How it was run: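 Transiently transfected HepG2 (MRTU library, endogenous TF-driven promoters); 24 h dosing; total RNA → oligo(dT) RT → PCR → 6-FAM primer extension → HpaI digest → CE; fit bidirectionally vs DMSO.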

[3] = ATG_CMV_CIS: Attagene CIS-FACTORIAL HepG2 Assay for human CMV (Internal Marker) (AID 2282928); settings: HepG2 CMV promoter reporter, transcription factor profiling; actives raise or lower the signal;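 also: endpoint acts as a background internal control marker rather than a target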
How it was run: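 Fluorescence intensity of RT-PCR-derived reporter fragments, resolved by capillary electrophoresis, gives the signal. HepG2 liver cells bearing transfected cis-element reporters were treated 24 h; activity in either direction was fit relative to DMSO-treated controls.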

[4] = ATG_DR4_LXR_CIS: Attagene CIS-FACTORIAL HepG2 Assay for human Liver X Receptor (LXR), DR4 submotif (AID 2282929); settings: HepG2 Attagene DR4 cis-reporter, mRNA transcription; actives raise or lower the signal
How it was run: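 The endpoint is DR4-element-driven reporter transcripts after 24 h chemical exposure of transfected HepG2 cells. These were measured via RT-PCR and capillary electrophoresis, and gain or loss of signal was fitted relative to DMSO controls.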

[5] = molecular target: Aryl hydrocarbon receptor (Homo sapiens) (UniProt P35869); assay: ATG_Ahr_CIS: Attagene CIS-FACTORIAL HepG2 Assay for human Aryl Hydrocarbon Receptor (Ahr) (AID 2282930); settings: HepG2 AhR cis-factorial reporter transcription; actives raise or lower the signal
Aryl hydrocarbon receptor (Homo sapiens), sequence (P35869 whole entry, looked up): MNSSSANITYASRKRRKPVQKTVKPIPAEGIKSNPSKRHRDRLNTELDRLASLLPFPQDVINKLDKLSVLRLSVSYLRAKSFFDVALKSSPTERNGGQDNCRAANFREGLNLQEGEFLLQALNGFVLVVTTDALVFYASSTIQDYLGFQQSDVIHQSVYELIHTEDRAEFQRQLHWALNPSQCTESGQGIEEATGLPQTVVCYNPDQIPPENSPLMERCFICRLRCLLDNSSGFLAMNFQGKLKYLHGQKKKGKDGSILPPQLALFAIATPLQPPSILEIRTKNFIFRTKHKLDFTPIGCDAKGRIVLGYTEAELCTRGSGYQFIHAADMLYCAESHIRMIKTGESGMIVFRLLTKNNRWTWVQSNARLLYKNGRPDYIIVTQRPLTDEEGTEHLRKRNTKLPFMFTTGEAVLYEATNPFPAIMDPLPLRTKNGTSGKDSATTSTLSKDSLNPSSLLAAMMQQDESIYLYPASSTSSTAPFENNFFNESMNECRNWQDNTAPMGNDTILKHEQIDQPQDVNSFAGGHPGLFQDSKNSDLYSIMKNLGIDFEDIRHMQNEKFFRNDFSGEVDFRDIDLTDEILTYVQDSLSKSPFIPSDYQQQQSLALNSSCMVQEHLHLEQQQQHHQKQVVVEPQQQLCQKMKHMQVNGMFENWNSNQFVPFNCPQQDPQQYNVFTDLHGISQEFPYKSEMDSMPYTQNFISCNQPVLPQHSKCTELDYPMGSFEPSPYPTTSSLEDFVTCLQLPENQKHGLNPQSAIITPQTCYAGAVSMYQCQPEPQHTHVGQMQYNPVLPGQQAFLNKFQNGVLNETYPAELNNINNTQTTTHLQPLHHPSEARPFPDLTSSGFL
How it was run: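 Read-out: reporter mRNA quantified by RT-PCR with fluorescent primer extension and capillary electrophoresis. Human HepG2 liver cells carried transfected cis-promoter reporter units and were exposed to chemical for 24 h; gain or loss fitted relative to DMSO.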

[6] = ATG_AP_1_CIS: Attagene CIS-FACTORIAL HepG2 Assay for human Activator Protein 1 (AP-1) (AID 2282931); settings: HepG2 Attagene cis-factorial AP-1 reporter mRNA; actives raise or lower the signal
How it was run: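 Readout is reporter transcript level from endogenous transcription factor activity, quantified by RT-PCR with fluorescent primer extension and capillary electrophoresis. Transiently transfected HepG2 cells, 24 h exposure. Curves fitted both directions versus DMSO.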

[7] = ATG_AP_2_CIS: Attagene CIS-FACTORIAL HepG2 Assay for human Activator Protein 2 (AP-2) (AID 2282932); settings: HepG2 AP-2 cis-reporter, Attagene transcription factor profiling; actives raise or lower the signal
How it was run: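 Liver-derived HepG2 line, cis-reporter system measuring endogenous factors; 24 h dosing; reporter mRNA detected by fluorescent RT-PCR and capillary electrophoresis.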

[8] = ATG_BRE_CIS: Attagene CIS-FACTORIAL HepG2 Assay for human Bone Morphogenetic Protein (BMP) Response Element (BRE) (AID 2282933); settings: HepG2 BMP response element reporter, Attagene transcription factor profiling; actives raise or lower the signal
How it was run: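 Endogenous transcription factor activity read in transiently transfected HepG2 cells after 24 h chemical exposure. Bidirectional curve fitting against DMSO; readout is reporter transcript level by RT-PCR with capillary electrophoresis of labelled products.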

[9] = molecular target: Retinoic acid receptor alpha (Homo sapiens) (UniProt P10276); assay: ATG_DR5_RAR_CIS: Attagene CIS-FACTORIAL HepG2 Assay for human Retinoic Acid Receptor Alpha (RARE), DR5 submotif (AID 2282934); settings: HepG2 Attagene cis-factorial RARE DR5 reporter, mRNA; actives raise or lower the signal;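 as to AC50: reporter responds to endogenous RAR alpha beta and gamma in HepG2 not RARA alone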
Retinoic acid receptor alpha (Homo sapiens), sequence (P10276 whole entry, looked up): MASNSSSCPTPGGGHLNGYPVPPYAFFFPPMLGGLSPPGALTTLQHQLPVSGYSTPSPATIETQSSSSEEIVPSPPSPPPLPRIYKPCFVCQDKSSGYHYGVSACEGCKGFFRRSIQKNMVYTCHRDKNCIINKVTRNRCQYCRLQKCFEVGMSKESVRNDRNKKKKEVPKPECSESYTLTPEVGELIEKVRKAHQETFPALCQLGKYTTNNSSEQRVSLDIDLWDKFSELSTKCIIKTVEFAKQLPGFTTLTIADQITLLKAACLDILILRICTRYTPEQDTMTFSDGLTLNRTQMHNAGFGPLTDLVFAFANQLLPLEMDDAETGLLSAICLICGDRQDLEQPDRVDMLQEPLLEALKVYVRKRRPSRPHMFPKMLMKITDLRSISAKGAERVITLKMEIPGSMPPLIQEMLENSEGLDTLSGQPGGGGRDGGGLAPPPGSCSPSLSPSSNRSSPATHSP
How it was run: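 Read-out: DR5-driven reporter transcript measured by RT-PCR, 6-FAM primer extension, HpaI digest and capillary electrophoresis. Human HepG2 liver cells carry transiently transfected cis-element reporter constructs; dosing lasts 24 h. Gain or loss of signal fitted against DMSO baseline.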

[10] = molecular target: Transcription factor E2F1 (Homo sapiens) (UniProt Q01094); assay: ATG_E2F_CIS: Attagene CIS-FACTORIAL HepG2 Assay for human E2F Transcription Factor 1 (AID 2282935); settings: HepG2 Attagene cis-reporter, E2F reporter RNA transcripts; actives raise or lower the signal
Transcription factor E2F1 (Homo sapiens), sequence (Q01094 whole entry, looked up): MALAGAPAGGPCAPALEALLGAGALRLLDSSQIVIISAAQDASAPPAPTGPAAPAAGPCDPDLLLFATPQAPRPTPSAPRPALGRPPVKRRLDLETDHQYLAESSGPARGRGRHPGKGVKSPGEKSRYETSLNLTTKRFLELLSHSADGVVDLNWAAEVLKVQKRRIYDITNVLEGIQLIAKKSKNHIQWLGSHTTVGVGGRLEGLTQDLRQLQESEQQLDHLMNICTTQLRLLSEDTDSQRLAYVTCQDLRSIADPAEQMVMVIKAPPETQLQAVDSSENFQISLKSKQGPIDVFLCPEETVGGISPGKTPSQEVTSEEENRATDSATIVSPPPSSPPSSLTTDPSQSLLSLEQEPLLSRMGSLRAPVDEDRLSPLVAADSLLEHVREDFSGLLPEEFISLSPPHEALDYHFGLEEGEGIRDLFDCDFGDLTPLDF
How it was run: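 Liver-derived HepG2 cells expressing transfected promoter-driven reporter units received test chemical for 24 hours. Signal gains or losses were fitted bidirectionally against DMSO.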

[11] = ATG_E_Box_CIS: Attagene CIS-FACTORIAL HepG2 Assay for human Enhancer Box (E-box) (AID 2282936); settings: HepG2 E-box cis-reporter transcription, actives raise or lower the signal
How it was run: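 In this cell-based setup, HepG2 cells bearing transfected promoter-driven reporter units were exposed to chemicals for 24 h; reporter transcripts were amplified, 6-FAM-labelled, cut with HpaI and sized by capillary electrophoresis.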

[12] = ATG_M_61_CIS: Attagene CIS-FACTORIAL HepG2 Assay for M61 Transcription Factor (Internal Marker) (AID 2282937); settings: HepG2 Attagene CIS-FACTORIAL M61 internal marker reporter; actives raise or lower the signal
How it was run: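 Readout is reporter mRNA by RT-PCR, fluorescent primer extension and capillary electrophoresis, with gain or loss fitted relative to DMSO. Transfected HepG2 cells carrying endogenous-TF-driven cis reporters were exposed to chemicals for 24 hours.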

[13] = ATG_EGR_CIS: Attagene CIS-FACTORIAL HepG2 Assay for human Early Growth Response 1 (EGR1) (AID 2282938); settings: HepG2 Attagene CIS-FACTORIAL EGR reporter mRNA; actives raise or lower the signal
How it was run: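 After 24 h compound exposure, RNA from reporter-transfected HepG2 cells was reverse-transcribed, PCR-amplified, fluorescently labelled and resolved by capillary electrophoresis. EGR1 reporter transcript changes, up or down, were fitted against DMSO, reflecting endogenous transcription-factor activity.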

[14] = ATG_M_19_CIS: Attagene CIS-FACTORIAL HepG2 Assay for M19 Transcription Factor (Internal Marker) (AID 2282939); settings: HepG2 Attagene CIS-FACTORIAL M19 internal marker reporter; actives raise or lower the signal
How it was run: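 Internal marker readout, fitted in both directions against DMSO, from HepG2 cells carrying transfected cis-element reporter constructs; RT-PCR and capillary electrophoresis of reporter mRNA after 24 h exposure.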

[15] = ATG_ERE_CIS: Attagene CIS-FACTORIAL HepG2 Assay for Estrogen Response Element (ERE) (AID 2282940); settings: HepG2 ERE cis-reporter, Attagene RNA transcript; actives raise or lower the signal
How it was run: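 After 24 h compound treatment, RNA from transfected HepG2 cells was reverse-transcribed, reporter cDNA PCR-amplified, FAM-labelled, HpaI-cut and resolved by capillary electrophoresis. ERE-driven cis reporter transcripts reflect endogenous factors; gain or loss scored against DMSO.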

[16] = ATG_Ets_CIS: Attagene CIS-FACTORIAL HepG2 Assay for human Erythroblast Transformation Specific (ETS) (AID 2282941); settings: HepG2 ETS cis-reporter transcription, actives raise or lower the signal
How it was run: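 Multiplexed reporter transcript profiling: HepG2, 24 h treatment, total RNA to cDNA, PCR, 6-FAM labelling, HpaI cut, capillary electrophoresis. Gain- or loss-of-signal fitted against DMSO.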

[17] = molecular target: Hepatocyte nuclear factor 3-beta (Homo sapiens) (UniProt Q9Y261); assay: ATG_FoxA2_CIS: Attagene CIS-FACTORIAL HepG2 Assay for human Forkhead box A2 (FOXA2) (AID 2282942); settings: HepG2 cis-reporter transcription factor activity, 24 h; actives raise or lower the signal
Hepatocyte nuclear factor 3-beta (Homo sapiens), sequence (Q9Y261 whole entry, looked up): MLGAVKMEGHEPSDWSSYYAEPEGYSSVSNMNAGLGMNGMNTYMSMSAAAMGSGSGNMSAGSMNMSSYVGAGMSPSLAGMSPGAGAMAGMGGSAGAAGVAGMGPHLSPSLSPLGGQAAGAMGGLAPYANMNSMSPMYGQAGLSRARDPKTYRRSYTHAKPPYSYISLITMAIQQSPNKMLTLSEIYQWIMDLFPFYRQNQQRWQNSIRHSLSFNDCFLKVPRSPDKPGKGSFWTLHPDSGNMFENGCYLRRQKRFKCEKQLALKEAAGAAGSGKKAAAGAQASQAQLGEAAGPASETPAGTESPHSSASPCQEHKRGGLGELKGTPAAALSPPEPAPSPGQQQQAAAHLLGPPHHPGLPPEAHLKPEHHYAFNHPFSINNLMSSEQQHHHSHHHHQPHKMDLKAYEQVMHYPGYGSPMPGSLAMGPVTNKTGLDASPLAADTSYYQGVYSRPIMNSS
How it was run: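 Endogenous transcription factor activity is captured via cis-element-driven reporter transcripts in transfected HepG2. Total RNA taken at 24 h post-dosing; labelled RT-PCR products resolved by capillary electrophoresis. Gain or loss fitted versus DMSO.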

[18] = ATG_FoxO_CIS: Attagene CIS-FACTORIAL HepG2 Assay for human Forkhead box O (FoxO) (AID 2282943); settings: HepG2 Attagene cis-reporter, FoxO element, mRNA; actives raise or lower the signal
How it was run: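 Read-out: fluorescence of 6-FAM-labelled reporter cDNA fragments resolved by capillary electrophoresis. Transiently transfected HepG2 cells were dosed for 24 h; activity fitted in both directions relative to DMSO controls.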

[19] = ATG_GATA_CIS: Attagene CIS-FACTORIAL HepG2 Assay for human GATA Binding Protein (AID 2282944); settings: HepG2 GATA cis-element reporter, Attagene multiplex mRNA; actives raise or lower the signal
How it was run: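 Reporter transcripts from a GATA cis-regulated unit, among multiplexed reporters in transfected HepG2 cells, were measured by RT-PCR with capillary electrophoresis after 24 h dosing. Induction or loss scored relative to DMSO.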

[20] = ATG_GLI_CIS: Attagene CIS-FACTORIAL HepG2 Assay for human Zinc Finger Protein GLI1 (AID 2282945); settings: HepG2, Attagene cis-factorial reporter mRNA, GLI element; actives raise or lower the signal
How it was run: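 Transiently transfected HepG2 cells report endogenous transcription factor activity via cis-element-driven reporter units. After 24 h compound exposure, reporter mRNA was measured by RT-PCR with capillary electrophoresis; bidirectional fitting against DMSO baseline.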

Measured: AC50

Nc1ccc(Oc2ccc(N)c(N)c2)cc1
active: [3] 85.5 µM
inactive: all other assays above

O=C(O)C(c1ccc(Cl)cc1)c1ccc(Cl)cc1
active: [15] 2.68 µM
inactive: all other assays above

O=C(OCC1CCC2OC2C1)C1CCC2OC2C1 (stereo not given)
inactive: all assays above

C=CCCCCCCCCC(=O)OCCCC
inactive: all assays above

O=c1cc(-c2ccccc2)oc2ccccc12
active: [3] 27.7 µM | [5] 7.62 µM | [7] 26.3 µM | [8] 133 µM | [13] 82.1 µM
inactive: all other assays above

CCOc1ccc(N)c([N+](=O)[O-])c1
inactive: all assays above

CCCCC/C=C\CCC=O
inactive: all assays above

C1CN(SSN2CCOCC2)CCO1
inactive: all assays above

CCOC(=O)[C@H](C)O
inactive: all assays above

O=c1c2ccccc2nnn1CCl
inactive: all assays above

C=C(C)C(=O)OCCOc1ccccc1
inactive: all assays above

CCCCC/C=C\C/C=C\CCCCCCCC(=O)OC
active: [6] 132 µM | [8] 126 µM | [9] 71.2 µM | [13] 100 µM | [20] 162 µM
inactive: all other assays above

CCCCCCCCCCCCCCCCCC#N
inactive: all assays above

Nc1nc2ccccc2[nH]1
active: [5] 28.6 µM | [15] 77.9 µM
inactive: all other assays above
